Results reported in PubChem BioAssay AID493231 (Broad Institute, 2011).
Potency and affinity values are given separately. Activity calls are given as the source filed them. Where a call stands in place of a potency, no number is given. The rule behind the calls is not given here.

Target: Acyl-homoserine lactone acylase PvdQ (Pseudomonas aeruginosa (strain ATCC 15692 / DSM 22644 / CIP 104116 / JCM 14847 / LMG 12228 / 1C / PRS 101 / PAO1)) (UniProt Q9I194)
Assay: PvdQ acylase enzyme activity blockers – biochemical, fluorescence, plate reader and imaging, cherry-picks, dose response (AID 493231);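 note: more negative values mean stronger inhibition of the acylase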
Conditions: purified PvdQ acylase, fluorogenic substrate; series mostly up to 10 µM

Sequence of Acyl-homoserine lactone acylase PvdQ (Pseudomonas aeruginosa (strain ATCC 15692 / DSM 22644 / CIP 104116 / JCM 14847 / LMG 12228 / 1C / PRS 101 / PAO1)) (Q9I194 whole entry, looked up): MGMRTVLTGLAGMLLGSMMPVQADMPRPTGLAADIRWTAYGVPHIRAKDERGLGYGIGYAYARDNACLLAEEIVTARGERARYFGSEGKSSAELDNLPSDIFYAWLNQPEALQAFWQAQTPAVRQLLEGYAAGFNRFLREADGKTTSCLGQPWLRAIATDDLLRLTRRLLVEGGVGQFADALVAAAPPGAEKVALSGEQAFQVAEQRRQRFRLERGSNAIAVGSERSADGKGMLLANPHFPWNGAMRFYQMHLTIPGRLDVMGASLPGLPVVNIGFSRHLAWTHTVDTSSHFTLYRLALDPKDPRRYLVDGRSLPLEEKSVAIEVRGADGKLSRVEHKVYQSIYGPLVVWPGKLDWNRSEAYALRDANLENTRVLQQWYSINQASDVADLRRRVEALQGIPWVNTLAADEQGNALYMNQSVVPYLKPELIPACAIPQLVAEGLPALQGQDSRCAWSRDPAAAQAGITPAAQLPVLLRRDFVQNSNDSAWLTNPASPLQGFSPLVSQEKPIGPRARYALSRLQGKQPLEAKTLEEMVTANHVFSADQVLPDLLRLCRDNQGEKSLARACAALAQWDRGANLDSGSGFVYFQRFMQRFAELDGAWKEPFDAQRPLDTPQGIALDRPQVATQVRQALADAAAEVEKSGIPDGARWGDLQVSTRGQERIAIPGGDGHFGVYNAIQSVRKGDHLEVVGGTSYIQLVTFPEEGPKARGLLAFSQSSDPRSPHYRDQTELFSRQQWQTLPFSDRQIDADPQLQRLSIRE

Compound	outcome
CC1(C)CC2(CCO1)NCCN1C(=O)CSC12 (stereo not drawn)	inactive
Cc1cc(N(CCCl)CCCl)ccc1C=NNC(=O)c1cccnc1	inactive
O=[N+]([O-])c1ccc2c(c1)Cc1cc(O)ccc1-2	inactive
